Measurements: PubChem BioAssay AID1852 (Sanford-Burnham Center for Chemical Genomics, 2009)
Screen size: about 2,500 compounds; about 1,100 (44%) were called active.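 How the source made its calls: active means inhibition above 50% at 4 µM in the single-point screen; inactive means inhibition of 50% or less.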 So high a share suggests a set chosen from earlier hits. Some of the results follow.

Assay: TNF-a-driven NF-kB reporter inhibitors, primary screen, selectivity assay for NOD1/NOD2 signaling inhibitor project, cell-based, HEK293T NF-kB-Luc, luminescence (AID 1852)
Details: TNF-a induced, 14 h, at 4 µM, stronger effect = higher value

inhibition, active:
COc1cccc(C(=O)Oc2c(Br)cc(Br)cc2/C=N/NC(=O)c2cc(C)[nH]n2)c1 71.1%, Oc1ccc(CCNc2ncnc3ccc(Cl)cc23)cc1 86.6%, COc1ccc(CNC(=O)c2cc3c(C)nc4ccccc4c3o2)c(OC)c1 62.8%, Cc1ccnc(NC(=O)CSc2cc(=O)n(C)c3ccccc23)c1 86.3%, COc1ccc(CNc2ncnc3sccc23)cc1OC 50.2%, COc1cccc(-c2nnc3n2N=C(C(C)(C)C)CS3)c1 96.3%, CCOC(=O)/C=C/S(=O)(=O)c1ccc(NC(C)=O)cc1 64%, O=C(N/N=C/c1ccccn1)c1ccc(Cl)c(Cl)c1 101%, COc1ccc2cc3c(N)nn(C(=O)Cc4c[nH]c5ccccc45)c3nc2c1 91.9%, Cc1cc(C)c(S(=O)(=O)/N=C2\C=C(Nc3ccc(C(=O)O)cc3)C(=O)c3ccccc32)c(C)c1 107%, Cc1ccc(-n2nc3c(=O)n(CC(=O)NC(C)CCc4ccccc4)nc(C)c3c2C)cc1 (configuration not stated) 50%, O=C1CSc2ccc(C(=O)Nc3cccc(S(=O)(=O)Nc4ccc(Br)cc4)c3)cc2N1 63.4%, COc1ccc(CC(=O)Nc2ccncc2Cl)cc1 54%, CCCCCCCCCCn1c2c(c(=N)c3c1CCC3)CCC2 78.4%, O=c1cc(CSc2ccc(Cl)cc2)nc(-c2ccccn2)[nH]1 102%, CCCCCCc1cc2cc(-c3nnc(-c4cc(OC)c(OC)c(OC)c4)o3)c(=O)oc2cc1O 69.4%, Cc1ccc(NC(=O)c2ccccc2NS(=O)(=O)c2ccc(Cl)s2)cc1 71.2%, Cc1nn(C(C)(C)C)c(C)c1/C=N/OC(=O)Nc1ccc(Cl)c(Cl)c1 94%, Cc1ccc(S(=O)(=O)Nc2cccc3cccnc23)c([N+](=O)[O-])c1 103%, C/C(=N\Nc1ncnc2sc(C)c(C)c12)c1ccccn1 103%, COc1ccc(Nc2cc(Nc3cc(OC)c(OC)c(OC)c3)ncn2)cc1 59.9%, Fc1ccc(NC(=S)N2CCCN(c3ccc(C(F)(F)F)cn3)CC2)c(F)c1 55.6%, COc1ccc(NC(=S)N2CCN(C/C=C/c3ccccc3)CC2)c(OC)c1 57.8%, Cc1sc2ncnc(Sc3nnnn3-c3ccc(Cl)cc3)c2c1C 87%, COc1ccc(-c2nc(NC(C)=O)sc2-c2ccccc2)cc1 58.1%, O=C(N/N=C/c1ccccn1)c1cc(-c2ccccc2)nc2ccccc12 99.1%, O=[N+]([O-])c1cc(Br)c(O)c(/C=N/Nc2nc3ccccc3s2)c1 79.2%, Cc1ccc(-c2csc(=Nc3cccnc3)n2CCCn2ccnc2)cc1C 94.3%, O=C(Nc1ccc(S(=O)(=O)N2CCOCC2)cc1)c1ccc(CN2CCc3ccccc3C2)cc1 65.5%, O=C(NCc1cccnc1)/C(=C\c1ccc(-c2ccc(Cl)c(Cl)c2)o1)S(=O)(=O)c1ccccc1 109%, CCOC(=O)N=Nc1c2ccccc2c2nc3no[nH]c3nc12 105%, O=c1[nH]c(=O)n(Cc2ccco2)c2c1C(C(F)(F)F)(C(F)(F)F)N=C(c1ccc(F)cc1)N2 90.9%, CC1Cc2ccccc2N1S(=O)(=O)c1cccc(C(=O)N2CCN(c3ncccn3)CC2)c1 (configuration not stated) 58.4%, CC1C/C(=C/c2ccccn2)C(=O)/C(=C/c2ccccn2)C1 (configuration not stated) 96.2%

inhibition, inactive:
Cc1ccc(Nc2nc(N)nc(CCl)n2)cc1 -3.9%, CCCCN(CC)c1nc(-c2ccncc2)nc2ccccc12 34.7%, O=C(Nc1cccc(C(=O)O)c1)Nc1ccccc1Cl -17.8%, c1ccc(-c2csc3ncnc(NCc4ccccn4)c23)cc1 13.4%, COc1ccc(NS(=O)(=O)c2ccc(NC(=O)c3ccc(CN4CCOCC4)cc3)cc2)cc1 37.6%, O=C1ON=C(c2ccc(Cl)cc2)/C1=C/c1ccc(O)cc1 29.2%, Cc1ccc2c(c1)N(C)/C(=C/c1cccc[n+]1C)S2 24.9%, C/C(=N\NC(=O)c1ccc2c(c1)OCCO2)c1ccccc1 14%, COC(CN(C(=O)CCl)C(C(=O)NC1CCCC(C)C1C)c1ccc(C)cc1)OC (configuration not stated) 15.4%, CCOC(=O)C(=Cc1ccc(-n2cncn2)cc1)C(=O)OCC 27%, Oc1c(N=NC(=S)Nc2ccccc2F)c2ccccc2n1Cc1ccccc1F 7.6%, CC(=O)Nc1ccc(SCC(=O)c2cc(C)n(Cc3cccs3)c2C)cc1 -119%, O=C(CCCN1C(=O)/C(=C/c2ccccc2Cl)SC1=S)NNC(=O)c1ccccc1 -19.2%, O=C(Nc1ccc(Cl)c(Cl)c1)OCc1cnc(Cl)s1 -13.5%, Cc1ccnc(OC(C(=O)O)C(OCc2ccccc2)(c2ccc(F)cc2)c2ccc(F)cc2)n1 (configuration not stated) -7.9%, COc1ccc(CCNC(=S)NC2CCN(Cc3ccccc3)CC2)cc1OC 43.5%, COc1cccc(NC(=O)CSc2nc3ccccc3c(=O)n2C)c1 12.1%, COc1ccc(/C=C2/SC(=S)N(CCC(=O)O)C2=O)cc1 36%, COc1cccc(/C=C/c2ccc3cccc(O)c3n2)c1OC -20%, O=[N+]([O-])c1ccc(Oc2cccc(F)c2)c2ccncc12 42.3%, O=C(OCn1ncc(Cl)c(Cl)c1=O)c1cccc(C(F)(F)F)c1 43%, Cc1ccnc(NC(=O)Cc2ccc(-c3ccccc3)cc2)c1 48.8%, CCn1c(SCC(=O)N2CCC(C)CC2)nc2c(c1=O)SCC2 1.5%, Fc1ccc(NC(=S)NNc2ncc(C(F)(F)F)cc2Cl)c(F)c1 49.4%, Cc1cccc(Nc2ncnc3onc(-c4cccc(Cl)c4)c23)c1C 15.5%, CN1CCN(Cc2nc(Cc3cccc(F)c3)no2)CC1c1ccccc1 (configuration not stated) 3.2%, Cc1cccc(CS(=O)(=O)c2ncc(Cl)c(C(=O)Nc3ccc(F)cc3)n2)c1 43%, Cc1c(NS(=O)(=O)c2ccc3c(c2)OCCO3)cccc1-c1nc2cccnc2s1 48.1%
